# Assay results: PubChem BioAssay (NCATS)
# Several values for one entry are separate records, joined by “and”; a condition that tells them apart may be missing. Identical values can stand only once. Inconclusive results are not listed. Where a call stands in place of a potency, no number is given. Where a structure was tested more than once in an assay, its records may differ in their call. Activity calls are given as the source filed them. Unless noted, calls follow the shape of the dose curve; as a rule, active = well fitted curve in the direction sought with a large enough effect; inconclusive = small, poorly fitted or top-dose-only effect, or another doubt; inactive = no such curve, though single readings can be large; an effect the other way counts as inactive or inconclusive.
# Experiments:
# [1] = P-glycoprotein substrates identified in KB-8-5-11 adenocarcinoma cell line, qHTS therapeutic library screen (AID 1346987); also: nearly all actives have a fitted effect of over 65% in size; also: potency is read from the fitted curve at half-maximal effect
# Procedure, shortened: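 Human cervical adenocarcinoma KB-8-5-11 cells, selected in colchicine to over-express P-gp and assayed without it, were exposed for 72 h to titrated compounds. An ATP-based luminescent viability signal gave AC50.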
# [2] = Natriuretic polypeptide receptor (hNpr1) antagonism - Pilot counterscreen GloSensor control cell line (AID 1347045; calls by dose curve; also: series mostly up to about 38 µM)
# Procedure, shortened: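 The SNP-driven cGMP luminescence signal (50 uM, 20 min, room temperature) was measured in GloSensor HEK293 control cells. Compounds were tested as a LOPAC titration series and preincubated for 30-50 min.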
# [3] = target: Atrial natriuretic peptide receptor 1 (Homo sapiens) (UniProt P16066); assay: Natriuretic polypeptide receptor (hNpr1) antagonism - Pilot screen (AID 1347049; calls by dose curve;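 also: HEK293 cells with hNpr1 and GloSensor cGMP luciferase stimulated by 0.1 nM hNppA; agonist-evoked cGMP luminescence read 20 min after hNppA addition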; also: potency is read from the fitted curve at half-maximal effect)
# Atrial natriuretic peptide receptor 1 (Homo sapiens), sequence (P16066 whole entry, looked up): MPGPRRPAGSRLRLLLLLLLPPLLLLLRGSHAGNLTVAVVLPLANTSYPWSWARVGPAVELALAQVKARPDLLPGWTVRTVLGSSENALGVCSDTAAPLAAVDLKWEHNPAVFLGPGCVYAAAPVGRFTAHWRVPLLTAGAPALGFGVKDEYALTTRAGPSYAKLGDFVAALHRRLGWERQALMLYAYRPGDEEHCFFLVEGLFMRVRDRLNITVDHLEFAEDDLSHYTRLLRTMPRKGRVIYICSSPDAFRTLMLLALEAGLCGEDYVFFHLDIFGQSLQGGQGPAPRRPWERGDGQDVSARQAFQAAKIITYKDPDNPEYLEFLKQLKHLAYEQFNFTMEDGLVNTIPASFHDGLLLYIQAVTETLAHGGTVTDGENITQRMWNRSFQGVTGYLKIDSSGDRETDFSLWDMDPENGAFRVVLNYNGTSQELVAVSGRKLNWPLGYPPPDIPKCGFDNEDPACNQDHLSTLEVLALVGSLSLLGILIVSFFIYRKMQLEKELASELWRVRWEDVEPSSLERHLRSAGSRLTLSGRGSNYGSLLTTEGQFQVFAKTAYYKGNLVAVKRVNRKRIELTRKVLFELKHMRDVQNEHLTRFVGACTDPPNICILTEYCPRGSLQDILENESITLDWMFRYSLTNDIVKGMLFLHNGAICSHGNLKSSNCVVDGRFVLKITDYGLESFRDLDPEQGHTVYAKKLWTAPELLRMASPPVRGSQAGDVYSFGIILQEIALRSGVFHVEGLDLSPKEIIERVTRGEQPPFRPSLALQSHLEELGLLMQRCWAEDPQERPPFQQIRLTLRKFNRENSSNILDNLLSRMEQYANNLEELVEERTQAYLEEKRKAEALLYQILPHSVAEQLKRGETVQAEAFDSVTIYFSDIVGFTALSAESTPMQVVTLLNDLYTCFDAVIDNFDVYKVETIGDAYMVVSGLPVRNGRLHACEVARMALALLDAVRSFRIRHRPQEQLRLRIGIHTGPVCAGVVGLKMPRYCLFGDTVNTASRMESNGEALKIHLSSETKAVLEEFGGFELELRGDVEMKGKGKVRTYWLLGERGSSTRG
# Procedure, shortened: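 Receptor antagonism read as cGMP-dependent luminescence in hNpr1/pGS-40F HEK293 cells: pre-read after 30 min compound exposure, post-read 20 min after hNppA agonist at 0.1 nM final, all at room temperature, protected from light; A-71915 titration as control.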
# [4] = target: Atrial natriuretic peptide receptor 2 (Homo sapiens) (UniProt P20594); assay: Natriuretic polypeptide receptor (hNpr2) antagonism - Pilot subtype selectivity assay (AID 1347050; calls by dose curve)
# Atrial natriuretic peptide receptor 2 (Homo sapiens), sequence (P20594 whole entry, looked up): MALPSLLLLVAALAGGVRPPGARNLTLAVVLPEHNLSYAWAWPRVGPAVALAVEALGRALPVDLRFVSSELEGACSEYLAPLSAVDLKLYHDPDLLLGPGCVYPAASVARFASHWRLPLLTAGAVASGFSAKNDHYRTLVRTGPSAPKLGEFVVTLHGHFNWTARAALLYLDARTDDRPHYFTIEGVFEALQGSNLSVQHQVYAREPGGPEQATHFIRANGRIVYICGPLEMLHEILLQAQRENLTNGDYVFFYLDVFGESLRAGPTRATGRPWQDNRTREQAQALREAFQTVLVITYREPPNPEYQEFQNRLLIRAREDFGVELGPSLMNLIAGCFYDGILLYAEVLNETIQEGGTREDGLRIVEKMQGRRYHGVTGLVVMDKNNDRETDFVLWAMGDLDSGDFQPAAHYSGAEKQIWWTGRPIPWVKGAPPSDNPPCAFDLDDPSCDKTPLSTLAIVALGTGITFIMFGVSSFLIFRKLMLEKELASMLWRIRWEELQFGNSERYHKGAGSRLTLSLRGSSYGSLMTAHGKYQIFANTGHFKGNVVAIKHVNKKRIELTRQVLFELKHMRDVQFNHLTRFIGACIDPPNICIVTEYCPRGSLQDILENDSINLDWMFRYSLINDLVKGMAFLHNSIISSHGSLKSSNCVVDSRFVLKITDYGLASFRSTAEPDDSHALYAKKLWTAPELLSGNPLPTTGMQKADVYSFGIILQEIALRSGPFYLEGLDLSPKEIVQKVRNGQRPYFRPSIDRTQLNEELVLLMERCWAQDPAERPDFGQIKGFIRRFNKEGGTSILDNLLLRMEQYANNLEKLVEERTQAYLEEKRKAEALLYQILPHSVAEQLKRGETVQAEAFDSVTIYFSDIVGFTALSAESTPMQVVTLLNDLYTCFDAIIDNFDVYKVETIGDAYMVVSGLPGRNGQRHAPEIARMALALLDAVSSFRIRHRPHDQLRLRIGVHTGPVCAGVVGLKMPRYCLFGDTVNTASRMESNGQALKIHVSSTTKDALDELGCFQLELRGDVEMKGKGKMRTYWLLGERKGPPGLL
# Procedure, shortened: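 Antagonist mode: compounds (LOPAC1280, seven 1:5 dilutions) added 30 min before 1 nM hNppC stimulation of hNpr2-HEK293 cGMP-sensor cells; luminescence read before and 20 min after agonist at ambient temperature.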
# [5] = NS1 protein of Zika virus - qHTS assay to identify small molecule inhibitors in human HEK 293 cells (AID 1347053); also: nearly all actives have a fitted effect of over 55% in size; also: potency is read from the fitted curve at half-maximal effect
# Procedure, shortened: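 In this cell-based screen, HEK 293 cultures received compound for one hour before Zika MR766 at MOI = 0.5. NS1 was quantified 24 hours later by TR-FRET, normalized to virus-free wells and infected wells.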
# [6] = target: T1, Tyrosine-protein phosphatase non-receptor type substrate 1 (Homo sapiens) + Leukocyte surface antigen CD47 (Homo sapiens) (UniProt P78324+Q08722); assay: CD47-SIRPalpha protein protein interaction - LANCE assay qHTS validation (AID 1347057; active = well fitted curve in the direction sought with a large enough effect in the signal ratio, with a control signal flat, not every such curve was filed as active; the % refers to the signal ratio; also: series mostly up to about 38 µM)
# T1 sequence (P78324 whole entry, looked up, the tested form may be a part): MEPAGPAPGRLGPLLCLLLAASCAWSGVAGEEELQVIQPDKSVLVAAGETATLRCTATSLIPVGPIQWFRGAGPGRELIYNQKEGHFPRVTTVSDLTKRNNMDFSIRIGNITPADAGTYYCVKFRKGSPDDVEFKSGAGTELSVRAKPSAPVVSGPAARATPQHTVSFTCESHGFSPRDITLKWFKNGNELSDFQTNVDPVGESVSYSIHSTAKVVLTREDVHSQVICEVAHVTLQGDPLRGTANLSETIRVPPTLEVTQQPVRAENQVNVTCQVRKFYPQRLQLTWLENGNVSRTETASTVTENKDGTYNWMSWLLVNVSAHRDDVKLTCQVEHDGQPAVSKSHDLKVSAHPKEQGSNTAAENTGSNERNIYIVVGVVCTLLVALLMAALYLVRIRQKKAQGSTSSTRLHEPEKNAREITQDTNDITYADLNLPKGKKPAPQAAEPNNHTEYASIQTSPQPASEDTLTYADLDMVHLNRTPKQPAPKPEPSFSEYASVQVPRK
# T1 sequence (Q08722 whole entry, looked up, the tested form may be a part): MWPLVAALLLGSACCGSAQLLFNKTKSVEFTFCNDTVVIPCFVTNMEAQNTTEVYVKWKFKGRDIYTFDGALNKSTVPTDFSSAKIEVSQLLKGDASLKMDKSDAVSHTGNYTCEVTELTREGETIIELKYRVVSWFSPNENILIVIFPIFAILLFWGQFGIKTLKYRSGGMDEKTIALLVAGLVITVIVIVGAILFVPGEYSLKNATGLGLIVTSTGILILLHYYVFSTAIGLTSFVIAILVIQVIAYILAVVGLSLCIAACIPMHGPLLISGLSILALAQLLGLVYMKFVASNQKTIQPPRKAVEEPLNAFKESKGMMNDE
# Procedure, shortened: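 Inhibition of soluble CD47/SIRPalpha ectodomain association by titrated compounds, measured as 665/615 nm time-resolved FRET ratio after sequential 30 min room-temperature incubations.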
# [7] = target: T1, Tyrosine-protein phosphatase non-receptor type substrate 1 (Homo sapiens) + Leukocyte surface antigen CD47 (Homo sapiens); assay: CD47-SIRPalpha protein protein interaction - Alpha assay qHTS validation (AID 1347059);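 also: bead proximity luminescence from CD47 binding SIRPalpha after compound preincubation with SIRPalpha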; also: potency is read from the fitted curve at half-maximal effect
# Procedure, shortened: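 AlphaScreen signal between CD47-His (12.5 nM) and biotin-SIRPalpha (25 nM) soluble extracellular domains, bead-captured via Ni-NTA and streptavidin. Compounds, in 7-point titrations, met SIRPalpha 30 min before CD47; PBS pH 7.4 with 0.05% IGEPAL.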
# [8] = target: Parathyroid hormone/parathyroid hormone-related peptide receptor (Homo sapiens) (UniProt Q03431); assay: qHTS for PTHR1 Agonists: Optimization Screen against the NCGC LOPAC library (AID 1347079);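 also: GloSensor cAMP luminescence in HEK-293 GP2 cells expressing human PTHR1 with IBMX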
# Parathyroid hormone/parathyroid hormone-related peptide receptor (Homo sapiens), sequence (Q03431 whole entry, looked up): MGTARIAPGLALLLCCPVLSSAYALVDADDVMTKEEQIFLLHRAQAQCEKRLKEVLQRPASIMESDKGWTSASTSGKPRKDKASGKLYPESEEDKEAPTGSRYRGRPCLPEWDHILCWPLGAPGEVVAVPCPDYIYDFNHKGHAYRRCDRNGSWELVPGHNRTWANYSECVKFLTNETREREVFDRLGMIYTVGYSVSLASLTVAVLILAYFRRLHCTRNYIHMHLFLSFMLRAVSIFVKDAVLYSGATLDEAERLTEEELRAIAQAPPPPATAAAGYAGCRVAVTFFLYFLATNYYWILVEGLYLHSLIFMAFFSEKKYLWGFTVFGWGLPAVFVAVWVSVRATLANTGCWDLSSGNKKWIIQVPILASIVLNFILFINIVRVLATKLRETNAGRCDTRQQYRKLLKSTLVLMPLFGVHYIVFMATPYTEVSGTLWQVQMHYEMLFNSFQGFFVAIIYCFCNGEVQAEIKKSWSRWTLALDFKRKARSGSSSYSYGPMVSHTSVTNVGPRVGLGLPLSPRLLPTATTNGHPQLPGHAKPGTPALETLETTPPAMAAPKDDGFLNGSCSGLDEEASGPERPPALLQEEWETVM
# Procedure, shortened: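 Signal increase flags agonism. GP2 cells, derived from HEK-293, express human PTHR1 and a GloSensor cAMP construct.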
# [9] = qHTS of pediatric cancer cell lines to identify multiple opportunities for drug repurposing: Primary screen for TC32 cells (AID 1347089); also: nearly all actives have a fitted effect of over 60% in size; also: potency is read from the fitted curve at half-maximal effect
# Procedure, shortened: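 qHTS, TC32, 48 h drug treatment, CellTiter-Glo luminescence as a proxy for metabolically active cells; primary top concentration 46 µM (MIPE 11-pt, NPC 8-pt); confirmatory 11-pt.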
# [10] = qHTS of pediatric cancer cell lines to identify multiple opportunities for drug repurposing: Primary screen for DAOY cells (AID 1347090); also: nearly all actives have a fitted effect of over 55% in size; also: potency is read from the fitted curve at half-maximal effect
# Procedure, shortened: (§1)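 Cell viability, CellTiter-Glo luminescence; 500-1,000 cells/well, 8- or 11-point titration, 48 h compound exposure at 37 degrees C, 5% CO2. Controls: DMSO neutral, bortezomib 2.3 µM final as positive.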
# [11] = qHTS of pediatric cancer cell lines to identify multiple opportunities for drug repurposing: Primary screen for SJ-GBM2 cells (AID 1347091); also: potency is read from the fitted curve at half-maximal effect
# Procedure, shortened: as §1
# [12] = P-glycoprotein substrates identified in KB-3-1 adenocarcinoma cell line, qHTS therapeutic library screen (AID 1346986); also: nearly all actives have a fitted effect of over 60% in size;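 also: potency is read from the fitted curve at half-maximal effect; potency is for cytotoxicity meaning loss of cell viability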
# Procedure, shortened: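 Dose-response cytotoxicity, KB-3-1 vs P-gp-high KB-8-5-11, no colchicine in assay medium. Read: CellTiter-Glo at 72 h.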
# [13] = qHTS of pediatric cancer cell lines to identify multiple opportunities for drug repurposing: Primary screen for A673 cells (AID 1347092); also: nearly all actives have a fitted effect of over 45% in size; also: potency is read from the fitted curve at half-maximal effect
# Procedure, shortened: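 Luminescence from CellTiter-Glo, taken after 15 min at room temperature, served as the proxy for metabolically active cells following 48 h treatment. Both potency and efficacy were taken from curves fitted to the titration data.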
Structure (SMILES),Potency [1],Potency [2],Potency [3],Potency [4],Potency [5],outcome [6],Potency [7],outcome [8],Potency [9],Potency [10],Potency [11],Potency [12],Potency [13]
NCCCCNCCCN,inactive,inactive,inactive,inactive,inactive,inactive,inactive,inactive,inactive,inactive,inactive,,
COc1cc(C(C)=O)ccc1OCCCN1CCC(c2noc3cc(F)ccc23)CC1,,,,,inactive,,,,inactive,inactive,,inactive,inactive
C[C@@H](c1ncncc1F)[C@](O)(Cn1cncn1)c1ccc(F)cc1F,,,,,inactive,inactive,inactive,,inactive,,inactive,,
O=Nc1c(-c2c(O)[nH]c3cc(Br)ccc23)[nH]c2ccccc12,9.35 µM (active),,,,,inactive,1.31 µM (active),inactive,inactive,11.8 µM (active),5.9 µM (active),,2.35 µM (active)
Cc1cc(C2CCCCC2)n(O)c(=O)c1,5.8 µM (active),,,,inactive and 6.62 µM (active),,,,7.45 µM (active),10.6 µM (active),,6.51 µM (active),2.96 µM (active)
COc1cc2c(cc1OC)C1CC(=O)C(CC(C)C)CN1CC2 (stereo not drawn),inactive,inactive,inactive,inactive,inactive,inactive,inactive,inactive,inactive,inactive,inactive,,inactive
O=c1cc(N2CCOCC2)oc2c(-c3ccccc3)cccc12,5.9 µM (active) and 20 µM (active),inactive,inactive,inactive,inactive,inactive,inactive,inactive,,,16.6 µM (active),,
CN(C)C(=O)[C@H](O)[C@H](Cc1ccccc1)NC(=O)c1cc2cc(Cl)ccc2[nH]1,inactive,,,,inactive,inactive,inactive,,,7.43 µM (active),4.69 µM (active),inactive,5.9 µM (active)
COC(=O)C1=C(C)NC(C)=C(C(=O)OCCCN2CCC(c3ccccc3)(c3ccccc3)CC2)C1c1cccc([N+](=O)[O-])c1 (stereo not drawn),inactive and 10.3 µM (active),,,,inactive,,,,inactive,inactive,inactive,,
CC(=O)Nc1ccc(O)cc1,inactive,,,,inactive,,,,inactive,inactive,inactive,,inactive
Nc1nc(N)c(N=O)c(OCC2CCCCC2)n1,,inactive,inactive,inactive,inactive,,inactive,inactive,,,9.35 µM (active),,7.43 µM (active)
Cc1nc(-c2ccc(OCC(C)C)c(C#N)c2)sc1C(=O)O,inactive,,,,inactive,,,,inactive,inactive,inactive,,inactive
CN(C)[C@@H](CCOc1cccc2ccccc12)c1ccccc1,,,,,inactive,,,,inactive,inactive,inactive,,inactive
CC(C)c1nc(CN(C)C(=O)N[C@H](C(=O)N[C@@H](Cc2ccccc2)C[C@H](O)[C@H](Cc2ccccc2)NC(=O)OCc2cncs2)C(C)C)cs1,inactive,,,,inactive,,,,inactive,inactive,,,
c1cnc2cc3c(cc2n1)C1CNCC3C1,inactive,,,,inactive,inactive,inactive,,inactive,inactive,inactive,inactive,inactive
O=C(NOCC1CC1)c1ccc(F)c(F)c1Nc1ccc(I)cc1Cl,18.4 µM (active),,,,,,,,inactive,21.1 µM (active) and 11.8 µM (active),9.35 µM (active),,10.6 µM (active) and 9.35 µM (active)
NC(=O)Cc1cccc(C(=O)c2ccccc2)c1N,inactive,,,,inactive,,,,inactive,inactive,inactive,,inactive
COc1ccccc1N1CCN(CCN(C(=O)C2CCCCC2)c2ccccn2)CC1,inactive,inactive,inactive,inactive,inactive,inactive,inactive,inactive,inactive,,inactive,,inactive

Structure (SMILES),Potency [1],Potency [2],Potency [3],Potency [4],Potency [5],outcome [6],Potency [7],outcome [8],Potency [9],Potency [10],Potency [11],Potency [12],Potency [13]
Clc1ccc2c(N3CCN(CCCN4CCN(c5ccnc6cc(Cl)ccc56)CC4)CC3)ccnc2c1,inactive,,,,inactive,inactive,inactive,,inactive,inactive,inactive,,inactive
Cc1cc(Cl)ccc1OCCCC(=O)NO,,,,,inactive,inactive,inactive,,5.23 µM (active),9.35 µM (active),,inactive,2.96 µM (active)
CC1=C(C(=O)O)N2C(=O)[C@@H](NC(=O)[C@H](N)C3=CCC=CC3)[C@H]2SC1,inactive,,,,inactive,,,,inactive,inactive,inactive,inactive,inactive
Cc1cc(O)c2c(c1)C(=O)c1cc(O)cc(O)c1C2=O,inactive,,23.9 µM (active),,inactive,inactive,inactive,inactive,inactive,,inactive,,inactive
Cc1ccc(C(=O)c2cc(O)c(O)c([N+](=O)[O-])c2)cc1,,,,,inactive,,,,inactive,inactive,,,11.8 µM (active)
COC(=O)N[C@H](C(=O)N[C@@H](Cc1ccccc1)[C@@H](O)CN(Cc1ccc(-c2ccccn2)cc1)NC(=O)[C@@H](NC(=O)OC)C(C)(C)C)C(C)(C)C,inactive,,,,inactive,,,,inactive,inactive,inactive,,inactive
CC(=O)O[C@H]1C(=O)[C@@]2(C)C([C@H](OC(=O)c3ccccc3)[C@]3(O)C[C@H](OC(=O)[C@H](O)[C@@H](NC(=O)c4ccccc4)c4ccccc4)C(C)=C1C3(C)C)[C@]1(OC(C)=O)CO[C@@H]1C[C@@H]2O (stereo partly drawn),209 nM (active) and 1.01 µM (active),inactive,,inactive,0.0066 µM (active),,,inactive,0.0017 µM (active),,,,0.001 µM (active)
CC1(C)C(=O)N(CCN2CCC(C(=O)c3ccc(F)cc3)CC2)c2ccccc21,inactive,inactive,inactive,inactive,inactive,inactive,inactive,inactive,inactive,,inactive,,inactive
CCCS(=O)c1ccc2nc(NC(=O)OC)[nH]c2c1 (stereo not drawn),20.9 µM (active) and 13 µM (active),,,,inactive,,,,inactive,26.6 µM (active) and 23.5 µM (active),21.1 µM (active) and 18.7 µM (active),,29.6 µM (active)
O=c1c(O)c(-c2ccc(O)cc2O)oc2cc(O)cc(O)c12,inactive,inactive,inactive,inactive,inactive,,1.85 µM (active),inactive,inactive,inactive,inactive,,inactive
COCCCN1CCC(NC(=O)c2cc(Cl)c(N)c3c2OCC3)CC1,,,,,inactive,,,,inactive,inactive,inactive,,inactive
O=c1c(O)c(-c2cc(O)c(O)c(O)c2)oc2cc(O)cc(O)c12,inactive,inactive,,inactive,inactive,inactive,inactive,inactive,inactive,inactive,inactive,,
Nc1nc(OCc2ccccc2)c2[nH]cnc2n1,inactive,inactive,inactive,inactive,inactive,inactive,inactive,inactive,inactive,inactive,,,18.7 µM (active)
CN(C)CCCC1(c2ccc(F)cc2)OCc2cc(C#N)ccc21 (stereo not drawn),inactive,inactive,inactive,inactive,inactive,inactive,inactive,inactive,inactive,,inactive,,29.6 µM (active)
O=C(CCc1ccc(O)cc1)c1c(O)cc(O)cc1O,inactive,,inactive,inactive,inactive,inactive,inactive,inactive,inactive,0.118 µM (active),,inactive,
NC(=NCc1ccccc1)NC(=O)c1nc(Cl)c(N)nc1N,inactive,inactive,inactive,inactive,inactive,inactive,inactive,inactive,inactive,18.7 µM (active),inactive,,5.9 µM (active)
Cc1nccn1CC1CCc2c(c3ccccc3n2C)C1=O (stereo not drawn),inactive,,,,inactive,,,,inactive,inactive,inactive,inactive,inactive
OC(CN1CCN(c2cccc(Cl)c2)CC1)C(c1ccccc1)c1ccccc1 (stereo not drawn),inactive,inactive,,inactive,inactive,,,inactive,inactive,,,,18.7 µM (active)
